Screens deposited in PubChem by National Center for Advancing Translational Sciences (NCATS).
Tau ThT inhib – tau fibrillization inhibition (ThT binding); recombinant tau K18 P301L, heparin-induced fibrillization, ThT fluorescence; actives 2.1% (n = 270,000); Potency, µM (highest dose often 57.4 µM), without a hit: top-dose activity, negative = inhibition, most hits filed as inhibitors; note: nearly all actives have a fitted effect of over 55% in size
Target sequence (P10636 561-689 P618L limits assumed): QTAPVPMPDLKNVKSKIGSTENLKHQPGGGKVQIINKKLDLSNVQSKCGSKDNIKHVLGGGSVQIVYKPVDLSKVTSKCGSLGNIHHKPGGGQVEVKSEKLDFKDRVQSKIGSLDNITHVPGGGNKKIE
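Fibril formation assay: tau K18 P301L at 15 uM with trace Alexa 594 label, heparin inducer 20 uM, pH 7 sodium acetate buffer, 37 C for 6 hr; endpoint ThT signal.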
Tau fluor cs – counter-screen for tau fibril formation inhibitors | AID 1463 | tau K18 P301L Alexa594 fluorescence, heparin fibrillization | Potency, µM (doses to about 57.7 µM), for inactives: at the top dose activity change, negative = decrease | actives 0.93% (n = 280,000); note: nearly all actives have a fitted effect of over 55% in size
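Human tau K18 P301L (15 uM unlabeled, 0.24 uM Alexa 594-labeled) in 100 mM sodium acetate pH 7 with 20 uM heparin, 6 hr at 37 C. ThT 30 uM added, 1 hr ambient; Alexa 594 FP and total fluorescence read at 555/632 nm.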
TRb SRC2 PPI – inhibitors of human thyroid hormone receptor beta-SRC2 interaction. P10828. TRbeta-SRC2 peptide binding, fluorescence polarization; receptor liganded with 1 µM T3. Potency, µM (doses to about 106 µM), without a hit: top-dose activity change, negative = inhibition, actives largely listed as inhibitors. actives 0.065% (n = 280,000). AID 1469;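 note: plate controls were bound peptide for no effect and peptide without receptor for full effect; nearly all actives have a fitted effect of over 50% in size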
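Each compound concentration gave % activity, normalized to unbound and bound Texas Red SRC2 controls, from polarization read after 5 hr ambient incubation with T3-loaded human TRb LBD.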
TR SRC2 fluor cs – counter-screen for TRb-SRC2 inhibitors: fluorescence interference. TRb/SRC2 Texas Red total fluorescence interference. Potency, µM (titrated, usually from 106 µM), for the others: at the top dose fluorescence change, negative = quenching. actives 0.29% (n = 280,000); active = well fitted curve in either direction with a large enough effect; inconclusive = small, poorly fitted or top-dose-only effect
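Human TRb ligand-binding domain at 0.6 uM with 20 nM Texas Red SRC2 peptide in Tris buffer containing 1 uM T3 and 5% DMSO, incubated with compound 5 h at ambient temperature. Total fluorescence (555/632 nm) calculated as parallel + 2 × perpendicular.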
RGS12 GoLoco inh – RGS12 GoLoco-Gai1 interaction inhibition | Gai1:RGS12 GoLoco peptide FP, rhodamine, 10 min | Potency, µM (series often up to 61.6 µM), for the others: at the top dose activity, negative = inhibition, actives largely listed as inhibitors | actives 0.44% (n = 230,000) | AID 880; active = well fitted inhibition curve with a large enough effect, not every such curve was filed as active; inactive = no such curve, though single readings can be large or run the other way; note: nearly all actives have a fitted effect of over 30% in size
Target sequence (P63096 whole entry, looked up): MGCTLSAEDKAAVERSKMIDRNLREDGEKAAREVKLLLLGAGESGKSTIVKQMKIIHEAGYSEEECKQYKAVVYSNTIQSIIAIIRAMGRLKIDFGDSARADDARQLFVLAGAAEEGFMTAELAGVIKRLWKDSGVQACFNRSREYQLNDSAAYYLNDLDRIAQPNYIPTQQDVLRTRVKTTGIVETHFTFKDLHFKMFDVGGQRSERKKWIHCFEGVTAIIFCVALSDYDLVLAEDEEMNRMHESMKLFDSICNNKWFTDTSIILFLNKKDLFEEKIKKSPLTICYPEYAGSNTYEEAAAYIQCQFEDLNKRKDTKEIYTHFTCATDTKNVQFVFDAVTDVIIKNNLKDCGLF
Tau fibril FP – inhibitors of human tau fibril formation; P10636; K18 P301L tau heparin fibrillization, Alexa594 FP, 6 h; Potency, µM (top dose mostly 57.7 µM), inactives show top-dose activity, negative = inhibition, actives largely listed as inhibitors; actives 0.39% (n = 280,000); note: nearly all actives have a fitted effect of over 55% in size
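FP of Alexa 594-tau after heparin (20 uM) induction. Substrate: human K18 P301L, 15 uM unlabeled, 0.24 uM labeled. Buffer 100 mM sodium acetate pH 7. 6 hr, 37 C.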
Starred values were filed as active, the others as inactive; ? = inconclusive; · = no result shown; [ ] = another dose, or the depositor's remark. An excerpt weighted towards active compounds, which were near 3.2% of everything screened. Unless noted, calls come from the whole dose curve; as a rule, active = well fitted curve in the direction sought with a large enough effect; inconclusive = small, poorly fitted or top-dose-only effect, or another doubt; inactive = no such curve, though single readings can be large; an effect the other way counts as inactive or inconclusive. Unless noted, % is set by controls: 0 for no effect and ±100 for the full control effect; potency is the fitted concentration of half-maximal effect.

SMILES | Tau ThT inhib | Tau fluor cs | TRb SRC2 PPI | TR SRC2 fluor cs | RGS12 GoLoco inh | Tau fibril FP
CC1(C)O[C@H]2O[C@@H]([C@H](O)CON3C(=O)c4ccccc4C3=O)[C@H](O)[C@H]2O1 | -18.0%[11.5 µM] | -18.7%[11.6 µM] | 2.5%[11.2 µM] | 1.2%[11.2 µM] | · | -2.9%[11.6 µM]
CC1=NNC(=O)/C1=C\c1cn(-c2ccccc2)nc1-c1ccc(F)cc1 | 20µM* | -22.8% | 3.4% | -1.1% | 5.2% | 5.0%
Cc1ccc(NC(=O)Cn2c(=O)n(Cc3nc(-c4ccccc4)no3)c(=O)c3ccccc32)cc1C | 21.8% | -21.4% | -13.3% | -2.3% | · | ?
C=CCS/C(N)=N\N=C\c1cc(Br)cc([N+](=O)[O-])c1O | 12.6µM* | ? | -10.0% | -4.3% | 5.0% | 6.8%
CCOc1ccc(N2C(=O)C(Cl)=C(Nc3ccccc3O)C2=O)cc1 | 10µM* | ? | -19.2% | 0.0% | 75.8% | ?
CC(O)/C=C/c1cccc[n+]1C (stereo not drawn) | ? | -7.7% | -18.6% | 1.1% | 7.94µM* | -6.8%
COc1cccc(CNc2ccc(N3CCC(C)CC3)cc2)c1OC | 17.8µM* | ? | -4.5% | 4.3% | -24.0% | ?
CC(=O)Nc1ccc(NC(=O)c2cccc3c2-c2ccccc2C3=O)cc1 | -14.8% | -9.4% | -2.9% | -1.5% | 8.2% | 9.1%
COc1cc(NS(C)(=O)=O)ccc1Nc1c2ccccc2nc2ccccc12 | 14.1µM* | ? | 0.7% | -3.6% | -11.4% | -1.3%
Cc1nc(Nc2ccc(F)cc2)nc(Nc2ccc(F)cc2)c1[N+](=O)[O-] | -5.1% | -18.9% | -11.4% | -0.8% | -14.3% | -6.5%
CO[Si](CCCNCCN)(OC)OC | · | · | -1.9%[201 µM] | 0.2%[201 µM] | · | ·
CCN(c1ccccc1)S(=O)(=O)c1ccc2[nH]cc(C(=O)NCCOC)c(=O)c2c1 | 8.4% | -15.2% | -12.7% | 1.7% | 2.1% | ?
COC(=O)c1ccc(C(=O)Nc2ccc(N)cc2N)cc1 | 12.6µM* | -27.4% | -2.4% | 7.0% | 22.0% | -5.9%
CC1(C)OCC(CSC2=C(SCC3COC(C)(C)O3)C(=O)c3ncccc3C2=O)O1 (stereo not drawn) | 1µM* | ? | -17.1% | -15.9% | -33.9% | 1.78µM*
Cc1ccc(/C=c2\sc3nc(-c4ccccc4Br)nn3c2=O)o1 | 28.2µM* | -27.7% | 2.0% | -13.3% | 89.5% | ?
NC(=O)c1ccc(N2CCN(c3ccc(O)cc3)CC2)c([N+](=O)[O-])c1 | 17.8µM* | -20.6% | 5.9% | -5.1% | -7.7% | 0.9%
Cc1ccc2[nH]cc(C(c3ccccc3)c3ccc(C)s3)c2c1 (stereo not drawn) | -19.3% | 10µM*[quencher] | 0.2% | -1.3% | · | -16.8%
CCCCCCCCCCCC1=C(O)C(=O)C=C(O)C1=O | 10µM* | 11.2µM*[quencher] | -8.5% | -3.9% | 10.0% | 20µM*
COc1ccc(/C=c2\sc3nc(-c4ccccc4)c(-c4ccccc4)n3c2=O)cc1OC | ? | -25.8% | -4.2% | -4.3% | 57.1% | ?
CCOc1ccc(NC(=O)Cn2c(=O)n(Cc3ccc(C(=O)NCc4ccc5c(c4)OCO5)cc3)c(=O)c3ccccc32)cc1 | -3.4% | -20.8% | -4.4% | -0.4% | · | 28.2µM*
CNc1nc(-c2ccc([N+](=O)[O-])cc2)cs1 | 12.6µM* | -12.8% | -1.7% | -1.7% | 7.4% | 10.8%
COc1ccc(NC(=O)CSc2cc(-c3ccccc3)nc(C)n2)cc1 | -8.6% | -25.5% | -25.9% | 8.91µM*[quencher] | · | -3.2%
O=C(Nc1cc(Cl)cc2c1[nH]c1cnccc12)c1cccnc1 | · | · | 2.1% | 0.4% | · | ·
O=C(O)COc1cccc2c1CCC=C2CCO/N=C(\c1ccccc1)c1cccnc1 | · | · | -0.9% | -9.5% | · | ·
COc1ccc(O[C@H]2C=C[C@@H](c3ccccc3)O[C@H]2COC(=O)CC/C(C)=N\O[C@@H](C)c2cn([C@H]3COC[C@H]3O)nn2)cc1 | -9.1%[11.5 µM] | -9.8%[11.6 µM] | 1.2%[11.2 µM] | -25.2%[11.2 µM] | · | 4.5%[11.6 µM]
SMILES | Tau ThT inhib | Tau fluor cs | TRb SRC2 PPI | TR SRC2 fluor cs | RGS12 GoLoco inh | Tau fibril FP
O=[N+]([O-])c1cc(N(CCO)CCO)ccc1NCCO | · | · | 3.2%[201 µM] | -23.5%[201 µM] | -0.5% | ·
COc1cc(/C=C2/C(=O)NN(c3ccc(Cl)cc3)C2=O)ccc1OC(=O)c1ccco1 | 14.1µM* | ? | -2.8% | -9.0% | 6.5% | 4.8%
COc1ccc(N2CSC3=C(C#N)C(c4ccc(OC)c(OC)c4)CC(=O)N3C2)c(OC)c1 (stereo not drawn) | 7.94µM* | ? | 1.2% | 1.6% | -31.9% | 15.8µM*
Oc1ccc(/C=C\c2cc(O)cc(O)c2)cc1 | 14.1µM* | 14.1µM*[quencher] | 1.0% | -13.5% | 6.9% | 10.0%
Nc1ccc(N=Nc2ccc(-c3ccc(O)cc3)cc2)c2ccc(S(=O)(=O)O)cc12 | · | · | · | · | 5.8%[14.2 µM] | ·
O=C(Cn1cc(S(=O)(=O)N2CCN(c3ccccc3F)CC2)c2ccccc2c1=O)Nc1cccc(C(F)(F)F)c1 | 3.9% | -24.9% | 5.8% | -1.5% | · | 14.1µM*
Cc1ccc(-n2c(SCC(=O)NCc3ccccc3)nc3n[nH]c(C)c3c2=N)cc1Cl | 3.7% | -4.4% | -10.1% | -1.5% | · | -9.3%
N#CC1=C(Nc2ccccc2Cl)SC(c2ccccc2O)NC1=O (stereo not drawn) | ? | -25.0% | 5.3% | -2.7% | -9.8% | 31.6µM*
COc1ccc(/C=C/c2cc(C(F)(F)F)[nH]c(=O)n2)cc1OC | 10.9% | 13.7% | 2.2% | -4.3% | 22.0% | -4.1%[2.34 µM]
C=C(C(=O)C(C)(C)O)C(O)c1ccc([N+](=O)[O-])cc1 (stereo not drawn) | -12.0% | -8.7% | 0.3% | -0.2% | 1.9% | -2.0%
COc1ccc2nc(N=Nc3ccc(O)c4ccccc34)sc2c1 | 2.51µM* | ? | 0.6% | -8.2% | -32.3% | -14.7%
CN(C)c1ccc(/C=N/NC(=O)c2cc(=O)[nH]c3ccccc23)cc1 | -11.6% | -1.0% | 2.1% | 2.1% | 87.1% | 6.5%
Cc1ccc(S(=O)(=O)/N=C2/C=C(Sc3ncn[nH]3)C(=O)c3ccccc32)c(C)c1 | 10µM* | ? | 28.2µM* | -14.7% | -27.2% | 28.2µM*
CCOc1ccccc1N1CSC2=C(C#N)C(c3c(OC)ccc4ccccc34)CC(=O)N2C1 (stereo not drawn) | 3.98µM* | ? | ? | -20.5% | -12.2% | 10µM*
C=CC(C1=CC(=O)C=CC1=O)c1ccccc1 (stereo not drawn) | ? | ? | 4.9% | -2.1% | 1.6% | -14.2%
